Experimental data as given in PubChem BioAssay (NCI).
The panel holds about 83,000 compounds, 20% with a hit somewhere; the sample as a whole holds those more often.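 Method: cells in 96-well plates; compound added at one concentration; 48 h incubation; percent growth measured; values under 10 scored active.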 The source made the active and inactive calls.

The molecules below were run on HS 578T breast (assay: NCI-60 one-dose screen, 48 h (100 = growth as untreated, 0 = no growth, -100 = all killed)). Details: 10 µM unless noted.

| SMILES | growth |
| --- | --- |
| Cc1ccc2c(c1)c(Sc1ccc(C(=O)NO)cc1)c1n2CN(C)CC1 | 33.5% (inactive) |
| O=C1NC(=S)S/C1=C\c1cccc([N+](=O)[O-])c1 | 118% (inactive) |
| CCCN(CCC)c1ccc(/C=C/c2ccc3cc(OCC)ccc3n2)cc1 | 66.5% (inactive) |
| Clc1ccc(C2=NN(c3ccccc3)[C@H](c3cn(-c4ccccc4)nc3-c3ccccc3)C2)cc1 | 131% (inactive) |
| COc1cc(C(=O)/C=C/c2c(-c3cccs3)nc3sccn23)cc(OC)c1OC | -9.28% (active) |
| CCOC(=O)C1=C(C)N2C(=NC3=C(CCCC/C3=C\c3cc(OC)c(OC)c(OC)c3)C2c2cc(OC)c(OC)c(OC)c2)S1 (stereo not drawn) | 96.1% (inactive) |
| CN1CCN(c2nc(-c3ccncc3)nc3sc4c(c23)CCCCCC4)CC1 | 5.17% (active) |
| COc1ccc(-n2ncc3c4nc(OC)c(S(=O)(=O)c5ccccc5)cc4ccc32)cc1 | 43.5% (inactive) |
| COc1ccc(C2CC(c3cc(OC)c(OC)c(OC)c3)=NN2c2ccc(S(N)(=O)=O)cc2)cc1 (stereo not drawn) | 66.7% (inactive) |
| Cc1nn(CC(=O)O)c2c1C(=O)CC(C)(C)C2 | 102% (inactive) |
| O=C1C(Br)=C(c2ccccc2)C(=O)C(Br)=C1c1ccccc1 | 97.2% (inactive) |
| Cc1ccc(C)c2c1sc1nc3nc4sc5ccccc5n4c(=N)c3c(=O)n12 | 94.8% (inactive) |
| Nc1cc(Br)c(-c2nnc(CCC(=O)c3nc4ccccc4[nH]3)o2)c(Br)c1 | 99.6% (inactive) |
| COc1ccc(Nc2nc(NCCNc3ccnc4cc(Cl)ccc34)nc(N3CCOCC3)n2)cc1 | 66.3% (inactive) |
| Cc1nc2cc(Nc3nc(N4CCOCC4)nc(N4CCN(C)CC4)n3)ccc2n1Cc1ccccc1 | 108% (inactive) |
| COc1ccc(-c2nc3sc(C)cn3c2/C=C/C(=O)c2cc(OC)c(OC)c(OC)c2)cc1 | 37.3% (inactive) |
| O=[N+]([O-])c1ccc(O)c2ncccc12 | 74.2% (inactive) |

| SMILES | growth |
| --- | --- |
| CC1(C)N=C(N)N=C(N)N1c1cccc(/C=C/C=C/c2cccc([N+](=O)[O-])c2)c1 | 95% (inactive) |
| O=c1nc(NO)[nH]c(=O)n1Cc1ccccc1 | 100% (inactive) |
| C[C@@H](Oc1cc(-c2cnn(C3CC4(CCNCC4)C3)c2)cnc1N)c1c(F)ccc(Cl)c1Cl | 25.6% (inactive) |
| C=CC(=O)N1CC2(CC(n3nc(-c4ccc(Oc5ccccc5)cc4)c4c(N)ncnc43)C2)C1 | -11.6% (active) |
| COc1ccc(OC)c(C2C(C#N)=C(N)Oc3cc(O)ccc32)c1 (stereo not drawn) | 94% (inactive) |
| CC(C)(C)[Si](C)(C)OC1[C@@H](O[Si](C)(C)C(C)(C)C)[C@@H](CNC(=O)NC(=O)C(F)(F)F)O[C@H]1n1cnc2c(NC(=O)Nc3ccccc3)ncnc21 (stereo partly drawn) | 49.5% (inactive) |
| Nc1nc(N)c(N=Nc2c(Br)cc(S(N)(=O)=O)cc2Br)c(N)n1 | 95.1% (inactive) |
| O=C(NCc1cccnc1)c1ccc([N+](=O)[O-])o1 | -9.03% (active) |
| Cn1c(=O)c2c(-c3ccccc3F)n(-c3ccc4c(c3)OCO4)cc2n(C)c1=O | 88.2% (inactive) |
| Nc1nc2c(s1)CCc1c-2c(Br)n(Cc2ccccc2)c1Br | 96.9% (inactive) |
| CN1CCc2c(c3ccccc3c3ccccc23)C1 | 82.4% (inactive) |
| COc1cccc(C2C3=C(COC3=O)N(CCO)c3cc4c(cc32)CCC4)c1 (stereo not drawn) | 2.16% (active) |
| O=C(Nc1ccc(F)cc1)c1ccc(C(=O)Nc2ccc(F)cc2)cc1 | 106% (inactive) |
| Cc1cc(O)cc2c1[C@H]1CC[C@]3(C)[C@@H](O)CC[C@H]3[C@@H]1C=C2 | 86.5% (inactive) |
| C[C@@H](Oc1cc(-c2cnn(C3CC4(CCCNC4)C3)c2)cnc1N)c1c(Cl)ccc(F)c1Cl (stereo partly drawn) | 30.5% (inactive) |
| Clc1ccc(Nc2nc(Nc3ccccc3)nc(Nc3ccc(-c4cc(-c5ccc(Cl)cc5)on4)cc3)n2)cc1 | 11.7% (inactive) |
| Cc1nc(-c2ccccc2)cc2c(O)c(C(=O)N/N=C/Cc3ccccc3)[nH]c(=O)c12 | 112% (inactive) |

What follows are molecules tested on NCI/ADR-RES ovarian in the same assay as above. Details: 10 µM unless noted.

| SMILES | growth |
| --- | --- |
| Cc1ccc2c(c1)c(Sc1ccc(C(=O)NO)cc1)c1n2CN(C)CC1 | 53.1% (inactive) |
| O=C1NC(=S)S/C1=C\c1cccc([N+](=O)[O-])c1 | 96.8% (inactive) |
| CCCN(CCC)c1ccc(/C=C/c2ccc3cc(OCC)ccc3n2)cc1 | 93.1% (inactive) |
| Clc1ccc(C2=NN(c3ccccc3)[C@H](c3cn(-c4ccccc4)nc3-c3ccccc3)C2)cc1 | 105% (inactive) |
| COc1cc(C(=O)/C=C/c2c(-c3cccs3)nc3sccn23)cc(OC)c1OC | -29.7% (active) |
| CCOC(=O)C1=C(C)N2C(=NC3=C(CCCC/C3=C\c3cc(OC)c(OC)c(OC)c3)C2c2cc(OC)c(OC)c(OC)c2)S1 (stereo not drawn) | 62.1% (inactive) |
| CN1CCN(c2nc(-c3ccncc3)nc3sc4c(c23)CCCCCC4)CC1 | 64.9% (inactive) |
| COc1ccc(-n2ncc3c4nc(OC)c(S(=O)(=O)c5ccccc5)cc4ccc32)cc1 | 73.4% (inactive) |
| COc1ccc(C2CC(c3cc(OC)c(OC)c(OC)c3)=NN2c2ccc(S(N)(=O)=O)cc2)cc1 (stereo not drawn) | 55.4% (inactive) |
| Cc1nn(CC(=O)O)c2c1C(=O)CC(C)(C)C2 | 99.5% (inactive) |
| O=C1C(Br)=C(c2ccccc2)C(=O)C(Br)=C1c1ccccc1 | 103% (inactive) |
| Cc1ccc(C)c2c1sc1nc3nc4sc5ccccc5n4c(=N)c3c(=O)n12 | 97.6% (inactive) |
| Nc1cc(Br)c(-c2nnc(CCC(=O)c3nc4ccccc4[nH]3)o2)c(Br)c1 | 89.6% (inactive) |
| COc1ccc(Nc2nc(NCCNc3ccnc4cc(Cl)ccc34)nc(N3CCOCC3)n2)cc1 | 76.2% (inactive) |
| Cc1nc2cc(Nc3nc(N4CCOCC4)nc(N4CCN(C)CC4)n3)ccc2n1Cc1ccccc1 | 110% (inactive) |
| COc1ccc(-c2nc3sc(C)cn3c2/C=C/C(=O)c2cc(OC)c(OC)c(OC)c2)cc1 | 21.8% (inactive) |
| O=[N+]([O-])c1ccc(O)c2ncccc12 | 22.9% (inactive) |

| SMILES | growth |
| --- | --- |
| CC1(C)N=C(N)N=C(N)N1c1cccc(/C=C/C=C/c2cccc([N+](=O)[O-])c2)c1 | 108% (inactive) |
| O=c1nc(NO)[nH]c(=O)n1Cc1ccccc1 | 105% (inactive) |
| C[C@@H](Oc1cc(-c2cnn(C3CC4(CCNCC4)C3)c2)cnc1N)c1c(F)ccc(Cl)c1Cl | 61.5% (inactive) |
| C=CC(=O)N1CC2(CC(n3nc(-c4ccc(Oc5ccccc5)cc4)c4c(N)ncnc43)C2)C1 | 41.6% (inactive) |
| COc1ccc(OC)c(C2C(C#N)=C(N)Oc3cc(O)ccc32)c1 (stereo not drawn) | 94.7% (inactive) |
| CC(C)(C)[Si](C)(C)OC1[C@@H](O[Si](C)(C)C(C)(C)C)[C@@H](CNC(=O)NC(=O)C(F)(F)F)O[C@H]1n1cnc2c(NC(=O)Nc3ccccc3)ncnc21 (stereo partly drawn) | 85.5% (inactive) |
| Nc1nc(N)c(N=Nc2c(Br)cc(S(N)(=O)=O)cc2Br)c(N)n1 | 107% (inactive) |
| O=C(NCc1cccnc1)c1ccc([N+](=O)[O-])o1 | -29.1% (active) |
| Cn1c(=O)c2c(-c3ccccc3F)n(-c3ccc4c(c3)OCO4)cc2n(C)c1=O | 95.8% (inactive) |
| Nc1nc2c(s1)CCc1c-2c(Br)n(Cc2ccccc2)c1Br | 89.7% (inactive) |
| CN1CCc2c(c3ccccc3c3ccccc23)C1 | 45% (inactive) |
| COc1cccc(C2C3=C(COC3=O)N(CCO)c3cc4c(cc32)CCC4)c1 (stereo not drawn) | -43.2% (active) |
| O=C(Nc1ccc(F)cc1)c1ccc(C(=O)Nc2ccc(F)cc2)cc1 | 116% (inactive) |
| Cc1cc(O)cc2c1[C@H]1CC[C@]3(C)[C@@H](O)CC[C@H]3[C@@H]1C=C2 | 53.2% (inactive) |
| C[C@@H](Oc1cc(-c2cnn(C3CC4(CCCNC4)C3)c2)cnc1N)c1c(Cl)ccc(F)c1Cl (stereo partly drawn) | 46.1% (inactive) |
| Clc1ccc(Nc2nc(Nc3ccccc3)nc(Nc3ccc(-c4cc(-c5ccc(Cl)cc5)on4)cc3)n2)cc1 | 51.4% (inactive) |
| Cc1nc(-c2ccccc2)cc2c(O)c(C(=O)N/N=C/Cc3ccccc3)[nH]c(=O)c12 | 109% (inactive) |
